# The list shows a part of the results. Records with an inconclusive call do not appear. Unmarked numbers belong to inactive results. The call rests on the fitted dose curve; in most records, active means well fitted inhibition curve with a large enough effect in the main read-out, with a control signal flat; inconclusive means small, poorly fitted or top-dose-only effect, or a change in a side signal; inactive means no such curve, though single readings can be large or run the other way.
# Target: Caspase-1 (Homo sapiens) (UniProt P29466)
# Sequence (P29466 120-297 limits assumed): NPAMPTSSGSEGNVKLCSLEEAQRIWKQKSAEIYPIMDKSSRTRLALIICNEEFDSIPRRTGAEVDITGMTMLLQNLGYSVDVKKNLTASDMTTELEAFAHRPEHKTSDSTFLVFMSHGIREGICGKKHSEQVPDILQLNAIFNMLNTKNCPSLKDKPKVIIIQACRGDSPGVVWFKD
# Sequence (P29466 317-404 limits assumed): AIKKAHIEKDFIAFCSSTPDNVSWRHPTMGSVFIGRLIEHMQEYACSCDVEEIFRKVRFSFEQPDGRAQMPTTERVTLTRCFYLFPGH
# Assay: Concentration-Response Counterscreen for Redox Active Inhibitors of Caspase-1: Cysteine
# Settings: recombinant caspase-1, fluorogenic substrate, cysteine buffer; series mostly up to 57.5 µM; activity change, negative = inhibition: at the top concentration
# Source text: NIH Molecular Libraries Screening Centers Network [MLSCN]
# NIH Chemical Genomics Center [NCGC]
# PI Name: Dr. James Wells,
# Dr. Enrique Perez-Paya, Dr.Janice Williams, Dr. Dennis Wolan, a person
# The caspases (Cysteine Aspartyl Protease) comprise a related family of 14 dimeric proteases that are critical mediators of apoptosis (programmed cell death) and inflammation. The caspases represent an important class of drug targets for stroke, ischemia, cancer and inflammatory diseases. […] One goal of this project was to identify compounds that act as allosteric inhibitors via stabilizing the procaspase form of the enzyme. […]
# The biochemical assay was configured using purified caspase 1 at a high enzyme concentration to promote formation of the homodimers and thus facilitate the identification of allosteric inhibitors. […] After initiation of the assay with substrate the plates were rapidly read using an automated robotic system (Kalypsys, Inc.) to maintain consistent timing. […] Product formation was also measured after 1 hour. […]
# Caspase 1 was prepared in buffer (50 mM HEPES pH 7.5, 50 mM KCl, 200 mM NaCl, 10 mM Cys (Aldrich cat# 861677), 0.1% CHAPS) at a concentration of 66.6 nM and 3 uL was dispensed to all wells using black solid Kalypsys 1536-well plates. […] The plates were then exposed using 405 nm excitation/520 nm emission filters for 4 sec and read at 20 sec intervals for 3 min. […]
row,SMILES,"activity change, negative = inhibition [%]"
1,Cc1nc2c(C(=O)NCc3ccc4c(c3)OCO4)c[nH]n2c(=O)c1Cc1ccccc1F,-7.6

# Source: PubChem BioAssay AID929 (National Center for Advancing Translational Sciences (NCATS), 2007)
